For 24 molecules, Potency, max response and outcome results are on record in PubChem BioAssay (NCATS).

Several values for one entry are separate records, joined by “and”; a condition that tells them apart may be missing. Equal values may be shown once. A number with no mark means an inactive call. Inconclusive results are not listed. Activity calls are given as the source filed them. Unless noted, calls come from the whole dose curve; as a rule, active = well fitted curve in the direction sought with a large enough effect; inconclusive = small, poorly fitted or top-dose-only effect, or another doubt; inactive = no such curve, though single readings can be large; an effect the other way counts as inactive or inconclusive.

Experiment [1] can be described thus: qHTS assay to identify small molecule inhibitors of chordoma cells - UCH-1 (AID 1259355). Note: nearly all actives have a fitted effect of over 55% in size. Note: potency is the fitted concentration of half-maximal effect; series mostly up to about 46 µM. In a few lines:
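Cells (800/well) were seeded and left overnight at 37 C, 5% CO2, then treated with drugs at 15 concentrations plus a combination mix of auranofin, camptothecin, doxorubicin, rubitecan and topotecan. Viability after 48hr was read by CellTiter-Glo luminescence.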
On the technique in general: In qHTS, concentration-response curves come from the screen itself.

Experiment [2] can be described thus: qHTS assay to identify small molecule inhibitors of chordoma cells - UCH-2 (AID 1259356). Note: potency is the fitted concentration of half-maximal effect.
The nature of experiment [3]: P-glycoprotein substrates identified in KB-8-5-11 adenocarcinoma cell line, qHTS therapeutic library screen (AID 1346987). Note: nearly all actives have a fitted effect of over 65% in size. Note: potency is the fitted concentration of half-maximal effect. The settings on record: outcome: dose series up to 44.5 µM unless noted. In a few lines: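 KB-8-5-11, a colchicine-selected P-gp-overexpressing KB-3-1 subline, was grown without colchicine for the assay. Cells were seeded at 500 cells/well, dosed in concentration-response and incubated 72 h at 37 degree C, 5% CO2. Viability was read by CellTiter-Glo luminescence.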

The nature of experiment [4]: qHTS Assay for Identifying Gametocytocidal Compounds (AID 743244).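 Note: % is set by controls: 0 for no effect and ±100 for the full control effect; actives lower the fluorescent signal which means gametocytes are killed.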 The settings on record: P. falciparum 3D7 stage III-V gametocytes, alamarBlue, 72 h; max response: stronger effect = lower value. In short, it runs like this:
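Stage III–V gametocytes of P. falciparum 3D7 were seeded at 20,000 cells/well onto pre-dispensed compounds. After 72 h, 37 °C, 5% CO2, alamarBlue was added for another 24 h.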

The target in experiment [5] is Atrial natriuretic peptide receptor 1 (Homo sapiens) (UniProt P16066). Put plainly: Natriuretic polypeptide receptor (hNpr1) antagonism - Pilot CMLD screen (AID 1347052; calls by dose curve;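 note: cGMP level read as GloSensor luciferase luminescence after agonist stimulation; series mostly up to about 9.2 µM; % is set by controls: 0 for no effect and ±100 for the full control effect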). How it is done:
In order to identify small molecular compounds that inhibit the hNpr1 receptor we developed a high-throughput assay to measure inhibition of the guanylate cyclase activity of the receptor. cGMP production was measured using a circular permutated Firefly luciferase (FLuc) enzyme functionally linked to the cGMP binding domain of human phosphodiesterase 5 (GloSensor technology pGS-40F, (Fan, F. et al. 2008). The cGMP-sensor was expressed in human embryonic kidney 293 (HEK-293) cells and FLuc activity was measured after stimulation with hNrp agonist peptide. hNrp agonists activates the receptor's associated guanylyl cyclase (GC) domain producing cGMP which then binds to the GloSensor resulting in FLuc activation, the enzymatic activity of which can be measured as bioluminescence with addition of luciferin substrate.
This assay was initially piloted by testing with a small library of specialty compounds.
PROTOCOL TABLES (as described by Inglese J, Shamu CE and Guy RK. 2007)
SEQUENCE No. (e.g., 1, 2, 3, etc.); […] (e.g., Cells, Incubation, Reagent, etc.); VALUE and DESCRIPTION.
1. Cells. […]
7. […] GloSensor baseline pre-read luminescence measured using CCD-based camera (Viewlux). […]
10. […] GloSensor post-hNppA luminescence measured using CCD-based camera (Viewlux). […]
1. […] Cells counted with Invitrogen Countess (30,000,000 - 50,000,000 cells/flask). […]

A short description of experiment [6]: qHTS assay for cell viability of HEK293 cells (AID 743288). Note: % is set by controls: 0 for no effect and ±100 for the full control effect; nearly all actives have a fitted effect of over 50% in size. The settings on record: ATP luminescence (CellTiter-Glo), 18 h; max response: stronger effect = lower value. In short, it runs like this:
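Environmental chemicals tested in qHTS format against parental HEK293 cells; 18 h treatment, 37 C; read-out ATP luminescence (CellTiter-Glo), 30 min RT development.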

A short description of experiment [7]: qHTS assay for cell viability of the p53RE-bla HCT-116 cell line (AID 743292). Note: % is set by controls: 0 for no effect and ±100 for the full control effect; nearly all actives have a fitted effect of over 55% in size. In short, it runs like this:
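After plating at 4,000 cells per well and a 5 h rest at 37 C, HCT-116 cells carrying p53RE-bla received test chemicals in DMSO. Sixteen hours later at 37 C, CellTiter-Glo was added and luminescence recorded following 30 min at room temperature.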

A short description of experiment [8]: NS1 protein of Zika virus - qHTS assay to identify small molecule inhibitors in human HEK 293 cells (AID 1347053).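 Note: series mostly up to about 46 µM; plate controls were infected untreated cells for no effect and uninfected cells for full effect; nearly all actives have a fitted effect of over 55% in size.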 In short, it runs like this: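 HEK 293 cells pretreated with compound for 1 h, then infected with ZIKV MR766 (MOI 0.5) for 24 h at 37 C. NS1 detected by TR-FRET with two anti-NS1 antibodies; normalized to uninfected (0%) and infected (100%) wells.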

Experiment [9] has as its target Hexokinase-4 (Homo sapiens) + Glucokinase regulatory protein (Homo sapiens) (UniProt P35557+Q14397). The experiment is described as follows: qHTS assay for inhibitors of recombinant human GCK-GKRP interaction: HTRF assay (AID 743207).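 Note: 0% = DMSO with GCK present and -100% = DMSO wells lacking GCK.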 In a few lines:
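HTRF read-out (ex 320 nm; 615/665 nm emission) after 60 min RT equilibration of 5 nM GST-GCK, 5 nM FLAG-GKRP, 2 uM S6P, compound and anti-FLAG/anti-GST detection antibodies; signal normalized between DMSO wells with and without GCK.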

The target in experiment [10] is Atrial natriuretic peptide receptor 1 (Homo sapiens) (UniProt P16066). The experiment is described as follows: Natriuretic polypeptide receptor (hNpr1) antagonism - Pilot screen (AID 1347049; calls by dose curve;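 note: agonist-evoked cGMP luminescence read 20 min after hNppA addition; series mostly up to about 58 µM; % is set by controls: 0 for no effect and ±100 for the full control effect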). In short, it runs like this:
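HEK293 cells expressing hNpr1 and GloSensor cGMP luciferase, 1500/well, loaded with 2% GloSensor reagent 2 h, compound 30 min at room temperature; luminescence read before and 20 min after 0.1 nM hNppA stimulation.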

For experiment [11], the target named is Tyrosine-protein phosphatase non-receptor type substrate 1 (Homo sapiens) + Leukocyte surface antigen CD47 (Homo sapiens) (UniProt P78324+Q08722). Put plainly: CD47-SIRPalpha protein protein interaction - LANCE assay qHTS validation (AID 1347057; active = well fitted curve in the direction sought with a large enough effect in the signal ratio, with a control signal flat, not every such curve was filed as active; the % refers to the signal ratio; note: series mostly up to about 38 µM; 0% is about no effect). In short, it runs like this:
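First, His-tagged CD47 and Eu-labelled anti-His antibody met the compound for 30 min; next, site-specifically biotinylated SIRPalpha was added for 30 min; finally streptavidin-APC was added before reading the TR-FRET ratio.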

Experiment [12] addresses Parathyroid hormone/parathyroid hormone-related peptide receptor (Homo sapiens) (UniProt Q03431). Put plainly: qHTS for PTHR1 Agonists: Optimization Screen against the NCGC LOPAC library (AID 1347079).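 Note: GloSensor cAMP luminescence in HEK-293 GP2 cells expressing human PTHR1 with IBMX; 0% is about no effect.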 In a few lines: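 Agonist readout: GloSensor cAMP luminescence, read after 15 min at room temperature. HEK-293-derived GP2 line carries PTHR1; compounds tested as a titration for 1 hr at 37C in presence of IBMX. M-PTH (1-15) served as control.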

Chain of Atrial natriuretic peptide receptor 1 (Homo sapiens) (P16066 whole entry, looked up, the tested form may be a part): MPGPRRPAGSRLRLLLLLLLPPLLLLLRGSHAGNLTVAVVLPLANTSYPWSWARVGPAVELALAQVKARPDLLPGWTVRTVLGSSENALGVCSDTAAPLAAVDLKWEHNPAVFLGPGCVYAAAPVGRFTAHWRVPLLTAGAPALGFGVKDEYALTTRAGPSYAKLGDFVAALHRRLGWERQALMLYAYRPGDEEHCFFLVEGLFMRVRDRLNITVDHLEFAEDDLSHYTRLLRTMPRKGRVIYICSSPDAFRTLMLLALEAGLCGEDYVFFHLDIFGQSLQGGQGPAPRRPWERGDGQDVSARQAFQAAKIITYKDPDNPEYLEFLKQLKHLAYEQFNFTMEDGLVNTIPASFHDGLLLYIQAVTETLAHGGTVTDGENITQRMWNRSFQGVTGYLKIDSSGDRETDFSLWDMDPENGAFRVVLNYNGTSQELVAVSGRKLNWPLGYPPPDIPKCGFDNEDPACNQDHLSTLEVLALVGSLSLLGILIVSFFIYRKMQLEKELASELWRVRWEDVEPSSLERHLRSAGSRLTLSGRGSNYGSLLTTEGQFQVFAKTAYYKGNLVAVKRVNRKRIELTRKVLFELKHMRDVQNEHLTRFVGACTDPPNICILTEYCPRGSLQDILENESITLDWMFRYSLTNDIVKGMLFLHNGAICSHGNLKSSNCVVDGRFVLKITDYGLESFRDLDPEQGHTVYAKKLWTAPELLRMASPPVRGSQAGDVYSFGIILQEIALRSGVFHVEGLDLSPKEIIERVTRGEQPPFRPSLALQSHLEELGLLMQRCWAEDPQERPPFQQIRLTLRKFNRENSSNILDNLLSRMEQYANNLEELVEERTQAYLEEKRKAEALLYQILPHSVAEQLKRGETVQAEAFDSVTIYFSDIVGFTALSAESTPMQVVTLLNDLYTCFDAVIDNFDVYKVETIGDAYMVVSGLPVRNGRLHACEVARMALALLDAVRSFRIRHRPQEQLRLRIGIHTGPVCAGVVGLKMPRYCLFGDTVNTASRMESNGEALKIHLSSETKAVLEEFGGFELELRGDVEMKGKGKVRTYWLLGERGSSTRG
Chain of Tyrosine-protein phosphatase non-receptor type substrate 1 (Homo sapiens) + Leukocyte surface antigen CD47 (Homo sapiens) (P78324 whole entry, looked up): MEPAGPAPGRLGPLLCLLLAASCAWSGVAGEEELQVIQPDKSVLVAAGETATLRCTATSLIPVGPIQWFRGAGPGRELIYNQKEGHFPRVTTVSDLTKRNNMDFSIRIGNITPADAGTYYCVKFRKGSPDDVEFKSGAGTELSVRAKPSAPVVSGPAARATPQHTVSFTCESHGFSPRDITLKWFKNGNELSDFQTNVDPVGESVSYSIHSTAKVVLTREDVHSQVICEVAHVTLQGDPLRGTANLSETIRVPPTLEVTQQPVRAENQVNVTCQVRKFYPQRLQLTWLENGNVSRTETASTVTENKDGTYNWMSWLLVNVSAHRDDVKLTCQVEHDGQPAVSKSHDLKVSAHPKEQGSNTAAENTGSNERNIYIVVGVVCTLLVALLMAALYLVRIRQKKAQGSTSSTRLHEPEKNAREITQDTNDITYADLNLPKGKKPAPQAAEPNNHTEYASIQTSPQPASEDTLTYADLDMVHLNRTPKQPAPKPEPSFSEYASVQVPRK
Chain of Tyrosine-protein phosphatase non-receptor type substrate 1 (Homo sapiens) + Leukocyte surface antigen CD47 (Homo sapiens) (Q08722 whole entry, looked up): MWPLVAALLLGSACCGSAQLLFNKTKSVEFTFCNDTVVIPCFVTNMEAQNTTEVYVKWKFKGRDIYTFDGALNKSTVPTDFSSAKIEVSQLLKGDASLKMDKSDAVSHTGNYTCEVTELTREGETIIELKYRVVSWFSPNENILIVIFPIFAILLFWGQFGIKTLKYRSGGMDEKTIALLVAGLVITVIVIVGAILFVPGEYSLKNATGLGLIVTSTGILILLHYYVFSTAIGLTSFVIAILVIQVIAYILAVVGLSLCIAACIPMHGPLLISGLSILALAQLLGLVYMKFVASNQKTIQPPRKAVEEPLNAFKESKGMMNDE
Chain of Hexokinase-4 (Homo sapiens) + Glucokinase regulatory protein (Homo sapiens) (P35557 whole entry, looked up): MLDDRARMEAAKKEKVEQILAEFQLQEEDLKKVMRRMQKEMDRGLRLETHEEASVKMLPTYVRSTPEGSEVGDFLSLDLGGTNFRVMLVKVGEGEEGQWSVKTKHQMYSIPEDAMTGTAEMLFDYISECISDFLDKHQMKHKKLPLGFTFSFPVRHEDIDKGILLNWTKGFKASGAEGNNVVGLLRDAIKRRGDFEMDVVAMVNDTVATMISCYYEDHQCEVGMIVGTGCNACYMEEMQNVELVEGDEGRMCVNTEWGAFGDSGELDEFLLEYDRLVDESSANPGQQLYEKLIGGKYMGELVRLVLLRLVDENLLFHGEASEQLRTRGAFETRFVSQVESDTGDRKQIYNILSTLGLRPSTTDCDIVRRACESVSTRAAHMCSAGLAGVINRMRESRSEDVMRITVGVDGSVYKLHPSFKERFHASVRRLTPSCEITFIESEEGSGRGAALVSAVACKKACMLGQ
Chain of Hexokinase-4 (Homo sapiens) + Glucokinase regulatory protein (Homo sapiens) (Q14397 whole entry, looked up): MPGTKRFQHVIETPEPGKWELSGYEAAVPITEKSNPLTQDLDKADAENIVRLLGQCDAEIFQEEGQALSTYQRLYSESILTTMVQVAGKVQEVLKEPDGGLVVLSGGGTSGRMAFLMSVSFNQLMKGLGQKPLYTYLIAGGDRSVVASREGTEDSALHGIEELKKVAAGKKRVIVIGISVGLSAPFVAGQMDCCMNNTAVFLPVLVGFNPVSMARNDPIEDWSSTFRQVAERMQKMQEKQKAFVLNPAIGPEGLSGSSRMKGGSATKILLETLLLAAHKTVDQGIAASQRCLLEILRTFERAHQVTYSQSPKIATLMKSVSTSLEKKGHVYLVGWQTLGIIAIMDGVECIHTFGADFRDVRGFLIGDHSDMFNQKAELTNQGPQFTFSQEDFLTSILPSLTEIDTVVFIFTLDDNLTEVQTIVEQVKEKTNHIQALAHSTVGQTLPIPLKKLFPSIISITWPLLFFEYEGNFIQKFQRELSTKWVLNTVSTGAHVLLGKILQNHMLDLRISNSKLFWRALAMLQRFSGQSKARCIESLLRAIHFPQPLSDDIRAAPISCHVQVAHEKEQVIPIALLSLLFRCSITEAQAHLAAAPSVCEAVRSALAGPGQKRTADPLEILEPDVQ
Chain of Parathyroid hormone/parathyroid hormone-related peptide receptor (Homo sapiens) (Q03431 whole entry, looked up): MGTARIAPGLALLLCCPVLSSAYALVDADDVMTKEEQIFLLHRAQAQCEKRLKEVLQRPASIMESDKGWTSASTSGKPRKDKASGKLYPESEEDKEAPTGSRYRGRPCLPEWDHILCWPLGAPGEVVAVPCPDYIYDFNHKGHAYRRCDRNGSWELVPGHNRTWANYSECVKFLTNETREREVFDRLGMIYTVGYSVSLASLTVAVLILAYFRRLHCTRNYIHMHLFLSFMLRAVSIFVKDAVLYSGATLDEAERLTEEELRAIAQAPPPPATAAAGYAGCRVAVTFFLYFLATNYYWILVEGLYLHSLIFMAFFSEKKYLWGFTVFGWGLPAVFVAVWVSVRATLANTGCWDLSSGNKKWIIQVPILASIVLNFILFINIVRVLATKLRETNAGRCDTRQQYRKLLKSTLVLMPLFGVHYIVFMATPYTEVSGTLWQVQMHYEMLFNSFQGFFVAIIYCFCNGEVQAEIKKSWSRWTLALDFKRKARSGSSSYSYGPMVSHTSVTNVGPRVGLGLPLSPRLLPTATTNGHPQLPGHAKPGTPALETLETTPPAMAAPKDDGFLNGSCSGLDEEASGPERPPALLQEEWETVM

With `COc1ccc2c(c1)OC(C)(C)C(c1ccccc1)C2c1ccc(OCCN2CCCC2)cc1` (centres undefined), the Potency result in [1] and in experiment [2] was “inactive” throughout. Further, the Potency in [3] is 20.6 µM (active).
For the molecule `O=C1c2ccccc2C(=O)C1c1ccc(F)cc1`, the max response in experiment [4] is 5.59%. In addition, the Potency entry in experiment [1], in experiment [2] and in experiment [3] was “inactive” in each case.
For the molecule H-RKDVY-OH, the Potency entry in experiment [1], in experiment [2] and in [3] was “inactive” each time.
For the molecule `COc1ccc(-c2noc(CC(=O)O)c2-c2ccc(OC)cc2)cc1`, the Potency result in experiment [1], in [2] and in [3] was “inactive” throughout.
Turning to `C[C@@](Cc1ccc(O)c(O)c1)(NN)C(=O)O`, the Potency result in [1], in [2] and in [3] was “inactive” in each case.
For `Cc1c(O)c(=O)ccn1C`, in [4], the max response is 2.04%. The Potency result in experiment [1], in experiment [2] and in [3] was “inactive” each time. For the same molecule, in experiment [5], the outcome was inactive.
Turning to `Nc1ccc(N=Nc2ccccc2)c(N)n1`, the max response in experiment [4] is -8.48%; in experiment [6], -23.5% and -25.3%. Moreover, the outcome in experiment [7] and in [8] was inactive. The Potency entry in [1], in experiment [2] and in experiment [3] was “inactive” throughout.
For the molecule `CC(=O)Oc1cccc2c1C(=O)c1c(OC(C)=O)cc(C(=O)O)cc1C2=O`, the max response in experiment [4] was -7.57%. Besides, the Potency result in [1], in experiment [2] and in experiment [3] was “inactive” throughout. Also, in [8], the result was inactive.
Consider `Oc1ccc(/C=C/c2cc(O)cc(O)c2)cc1`, for which the outcome in [9], in [7], in experiment [10], in [8], in experiment [11] and in [12] was inactive. Besides, the max response is -0.421% and 10.7% in experiment [4]; -22.7% and -15% in experiment [6]. The Potency result in experiment [1], in experiment [2] and in experiment [3] was “inactive” in each case.
For `OCC1(CO)COC(C(Cl)(Cl)Cl)OC1`, the Potency result in experiment [1], in experiment [2] and in experiment [3] was “inactive” each time.
As to `CC(C)[C@@H](C)/C=C/[C@@H](C)[C@H]1CC[C@H]2/C(=C/C=C3\C[C@@H](O)CC[C@@H]3C)CCC[C@]12C`, the Potency result in experiment [1], in experiment [2] and in [3] was “inactive” in each case.
As for `C=C1CC[C@H](O)CC1=C/C=C1\CCC[C@]2(C)[C@@H]([C@H](C)/C=C/[C@H](C)C(C)C)CC[C@@H]12`, the Potency result in experiment [1], in experiment [2] and in [3] was “inactive” in each case.
As to `Cc1cc(-c2ccc(N=Nc3c(S(=O)(=O)O)cc4cc(S(=O)(=O)O)cc(N)c4c3O)c(C)c2)ccc1N=Nc1c(S(=O)(=O)O)cc2cc(S(=O)(=O)O)cc(N)c2c1O`, the Potency in [1] is 11.2 µM (active); in experiment [2] it was 8.2 µM (active); in [3], 9.2 µM (active).
In the case of `O=C(Nc1ccc(O)cc1)c1ccccc1O`, the Potency entry in [1], in [2] and in experiment [3] was “inactive” in each case.
With `CC(C)C1=CC2=CC[C@@H]3[C@](C)(CCC[C@@]3(C)C(=O)O)[C@H]2CC1`, the Potency result in experiment [1], in experiment [2] and in experiment [3] was “inactive” throughout.
Turning to `C(=C\c1ccncc1)/c1ccccc1`, the Potency entry in experiment [1], in [2] and in experiment [3] was “inactive” in each case.
Turning to `CCCOc1cc(N)ccc1C(=O)OCCN(CC)CC`, the Potency entry in [1], in experiment [2] and in [3] was “inactive” throughout.
With `CC(=O)Nc1ccc(OC(=O)c2ccccc2O)cc1`, the Potency result in experiment [1], in experiment [2] and in [3] was “inactive” each time.
On to `CCCCCCCCCCCCCCCCCCCCCC(=O)Nc1ccn([C@@H]2O[C@H](CO)[C@@H](O)[C@@H]2O)c(=O)n1`, for which the Potency entry in experiment [1], in experiment [2] and in [3] was “inactive” each time.
On to `CN=C1C=CC(=C(c2ccc(N(C)C)cc2)c2ccc(N(C)C)cc2)C=C1`, for which the Potency in [1] is 15.8 µM (active); in experiment [2], 9.2 µM (active); in [3] it was 20.6 µM (active).
The matching figures for `CNC(C)CCC=C(C)C` (centres undefined): “inactive”, “inactive” and “inactive”.
Turning to `COc1cc(NCCCC(C)N)c2ncccc2c1` (centres undefined), the Potency result in [1] and in experiment [3] was “inactive” in each case. Besides, in experiment [2], the Potency is 9.2 µM (active).
Consider `O=C(OC1C[C@@H]2CC3C[C@H](C1)N2CC3=O)c1c[nH]c2ccccc12` (some centres undefined), for which the Potency result in experiment [1], in experiment [2] and in experiment [3] was “inactive” in each case.
Take `CC(C)=CCC/C(C)=C/C=C/C(C)=C/C=C/C(C)=C/C=C/C=C(C)/C=C/C=C(C)/C=C/C=C(\C)CCC=C(C)C`: the Potency result in [1], in experiment [2] and in [3] was “inactive” each time.
